This is an account of results in PubChem BioAssay AID463173 (ICCB-Longwood Screening Facility, Harvard Medical School, 2010).

Screen size: about 52,000 compounds; about 4,300 (8.3%) were called active. This is one part of a sample in which actives are shown more often than they occur. Cut-off read from the data, not from the text of the source: active = survival mostly below about 52% (no sharp cut-off); inactive = mostly above about 56%.

The test system of this assay is DeltatarO mutant. As to the kind of experiment: S. aureus survival, RN4220 and DeltatarO strains – OD600, teichoic acid synthesis inhibitors, primary screen (AID 463173). The following applies: S. aureus RN4220 wild type/DeltatarO growth, OD600, 18 h, active compounds read low, screened at 18.75 µg/mL (by protocol).
As for `Cc1ccc(-c2cc3ncc4c(n3n2)-c2cc(F)ccc2OC4)cc1`, the survival is 108% (inactive). For `CCCCN(C)S(=O)(=O)c1cc(-c2cc(C)no2)ccc1C`, the survival was 84% (inactive). Regarding `CCc1c(C)c(C#N)c2nc3ccccc3n2c1Nc1cccc(C(F)(F)F)c1`, the survival was 39% (active).

For the compound `CCCC(=O)NCCc1nc2ccccc2n1Cc1c(F)cccc1Cl`, the survival was 69% (inactive).

For the compound `Cc1ccc(Cl)cc1N1CCN(C(=O)Cn2cnc3onc(-c4ccc(F)cc4)c3c2=O)CC1`, the survival is 75% (inactive).

`CCc1ccc(NC(=O)c2ccc3c(O)c(S(=O)(=O)c4ccc(Cl)cc4)c(=O)[nH]c3c2)cc1`: the survival was 75% (inactive). Take `Cc1oc(-c2cccc(Cl)c2)nc1CN1CCCC(C(=O)NCc2ccc(F)cc2)C1` (configuration not stated): the survival was 52% (inactive).

Consider `Cc1ccc(-n2nc3cc(C)c(NC(=O)Cc4ccc(Cl)cc4)cc3n2)cc1`, for which the survival was 64% (inactive). Take `COc1ccc(OCC(=O)Nc2ccc3oc(-c4ccncc4)nc3c2)cc1`: the survival was 87% (inactive). For the compound `COc1ccc(Nc2nc3ccccc3nc2NS(=O)(=O)c2ccc(Cl)cc2)cc1OC`, the survival is 29% (active). In the case of `COc1cccc(-n2c(-c3ccco3)nc3c(cnn3-c3ccc(Cl)cc3)c2=O)c1`, the survival was 113% (inactive). Then `Cc1cc(C)nc(Nc2nc3ccccc3c(=O)[nH]2)n1`, with 74% (active); and `O=C(Nc1cc2c(cc1C(=O)c1ccccc1Cl)OCCO2)c1ccc(Br)cc1`, with 66% (inactive). In the case of `O=C(NCCc1ccccc1Cl)C1CCN(c2nc3ccccc3nc2C(F)(F)F)CC1` it was 37% (active); in that of `O=C(Cn1c(=O)ccc2cc(S(=O)(=O)N3CCCC3)ccc21)Nc1ccccc1`, 57% (inactive). In the case of `CCOC(=O)c1ccccc1NC(=O)c1sc2ncn(CC)c(=O)c2c1C`, the survival was 68% (inactive). As to `COc1ccc(C2=NC(C)(C)N(CC(=O)Nc3cccc(C)c3)C2=O)cc1`, the survival was 76% (inactive). In the case of `COc1ccc(-c2nc3scc(CCNS(=O)(=O)c4ccccc4F)n3n2)cc1`, the survival was 90% (inactive). For `Cc1ccc(Sc2c(C)nn(-c3ccccc3)c2OC(=O)CC(C)C)cc1`, the survival was 21% (active). With `O=S(=O)(NCCc1csc2nc(-c3ccccc3)nn12)c1cccs1`, the survival is 72% (inactive). In the case of `CCc1ccc(-n2nc(CO)c(C(=O)NC(C)c3ccc(Cl)cc3)n2)cc1` (configuration not stated), the survival was 58% (inactive). Turning to `Cc1ccc2oc(=O)n(CCNC(=O)Nc3ccccc3Cl)c2c1`, the survival was 72% (inactive). Consider `Fc1ccc(Nc2c(-c3c[nH]c4ccccc34)nc3ccccn23)cc1`, for which the survival is 70% (inactive).

Regarding `Cc1ccccc1OCCSc1nc2ccc(NC(=O)c3ccccc3)cc2s1`, the survival was 57% (inactive). In the case of `COc1ccc(CNC(=O)C(CC(C)C)N2Cc3ccccc3C2=O)cc1` (configuration not stated) it was 126% (inactive); in that of `O=C(CCCCCn1c(=O)c2sccc2n(CC(=O)Nc2cccc(Cl)c2)c1=O)NCc1ccc2c(c1)OCO2`, 57% (inactive); in that of `COc1ccc(C(=O)NCCn2cc(SCc3cccc(F)c3)c3ccccc32)cc1OC`, 52% (inactive). `Cc1ccc(C2=Nc3ccccc3N(CC(=O)NCc3ccccc3Cl)C(=O)C2)cc1C`: the survival is 82% (inactive). Then `CCc1ccc2occ(CC(=O)Nc3ccc(C)c(C)c3)c2c1`, with 102% (inactive); and `CCCCOC(=O)CSc1ncnc2sc3c(c12)CCC(C)C3` (configuration not stated), with 17% (active). As to `COc1cc(NC(=O)CSc2nc3ncccc3o2)cc(OC)c1`, the survival was 64% (inactive). In the case of `CCOc1ccccc1C1Nc2ccccc2-c2nnc(SCc3ccccc3)nc2O1` (configuration not stated), the survival is 44% (active). Then `CCOC(=O)c1c(-c2ccccc2)csc1NC(=O)c1cc(-c2cccc(Cl)c2)on1`, with 59% (inactive). As for `Cc1cc(C)cc(Oc2nc3c(c(=O)n(C)c(=O)n3C)n2Cc2ccc(F)cc2)c1`, the survival was 76% (inactive).

As for `CCOC(=O)c1cccc(Nc2cc(C)nc(C)n2)c1`, the survival was 65% (inactive). Then `CNC(=S)N1C2CCC1CC(NC(=O)NC13CC4CC(CC(C4)C1)C3)C2` (configuration not stated), with 79% (inactive).

With `CCC1CN(C(=O)Nc2cccc3c2CCCC3)c2cc(C)ccc2O1` (configuration not stated), the survival is 49% (inactive). Regarding `C=Cc1ccc(CN2C(=O)N(c3ccc(CC)cc3)S(=O)(=O)c3ccccc32)cc1`, the survival is 6% (active). Consider `Cc1ccccc1Cn1nnc2sc3c(c2c1=O)CCCC3`, for which the survival is -1% (active). Then `COc1ccc(N2CCN(S(C)(=O)=O)CC2)cc1`, with 86% (inactive). For the compound `COc1ccc(Br)cc1Cn1nnc(C(=O)Nc2ccc(C)cc2C)c1N`, the survival was 48% (inactive). Then `CCc1ccc(NC(=O)CCn2c(=O)c3cccn3c3ccccc32)cc1`, with 48% (inactive). Consider `COc1cc2nc(NCCC(C)C)n3nc(-c4ccccc4)nc3c2cc1OC`, for which the survival is 49% (inactive). For `Cc1ccc(NC(=O)n2ncc3c(C)cccc32)c(C)c1`, the survival was 85% (inactive). In the case of `CCOc1cccc(NC(=O)CSc2ncc(-c3ccc(Cl)cc3)[nH]2)c1`, the survival is 39% (active). On to `COc1ccc(-c2cc(C)no2)cc1S(=O)(=O)N1CCOc2ccc(Cl)cc21`, for which the survival is 92% (inactive). As for `CCOC(=O)N1CCC(NC(=O)c2cnn(-c3cccc(C)c3)c2-n2cccc2)CC1`, the survival is 85% (inactive). With `Cc1ccc2nc(-c3ccc(C)c(NC(=O)Cc4ccccc4)c3)oc2c1`, the survival was 77% (inactive). On to `Cn1cnc2c(=O)oc3ccc(S(=O)(=O)N4CCN(c5cccc(Cl)c5)CC4)cc3c21`, for which the survival is -5% (active).

`COc1ccc2c(c1)c1c(c(=O)n(Cc3ccccc3)c(=O)n1CC(=O)Nc1ccc(C)cc1C)n2C`: the survival is -2% (active).

For the compound `CCOc1ccc2oc(=O)cc(CN3CCN(c4ccc(OC)cc4)CC3)c2c1`, the survival was 73% (inactive). As for `Cc1ccc(NC(=O)CSc2ccc(-c3ccccn3)nn2)cc1F`, the survival is 49% (inactive). As to `O=C(Nc1cccc(-c2nc3ccccc3o2)c1)C(F)(F)F`, the survival is 61% (inactive).

Regarding `O=C1CS/C(=N\N2CCOCC2)N1Cc1ccccc1`, the survival was 84% (inactive).

Turning to `COc1ccc(CNC(=O)CSc2c3c(nc4ccc(Cl)cc24)CCCC3)cc1`, the survival is 77% (inactive). Turning to `Cc1ccc(NC(=O)C2CCN(c3nn4c(=O)cc(C)nc4s3)CC2)cc1`, the survival was 104% (inactive). In the case of `O=C(Cn1nc2c(cc1=O)CCCC2)NCc1ccccc1` it was 105% (inactive). As to `CCOc1ccc(NC(=O)c2cc(S(=O)(=O)N3CCC(C)CC3)cn2C)cc1`, the survival is 112% (inactive). Turning to `O=S(=O)(c1ccc(Br)cc1)c1nnn2c1nc(NC1CCCCCC1)c1sccc12`, the survival was 63% (inactive). On to `Cc1ccc(-n2c(C)cc(/C=C(\C#N)C(=O)Nc3ccc(C)c(C)c3)c2C)cc1`, for which the survival was 48% (inactive). As to `CCOc1ccc(CNC(=O)CSc2nnc(C)c3c(C)n(-c4ccc(Cl)cc4)nc23)cc1`, the survival is 91% (inactive).

For `COc1cccc(CSc2nc3n(n2)C(CC(C)C)C(C(=O)Nc2ccccc2C)=C(C)N3)c1` (configuration not stated), the survival was 87% (inactive). With `Cc1ccc(CSc2nnc(-c3ccc(O)cc3)o2)cc1`, the survival is 84% (inactive). In the case of `CCOC(=O)/C(C#N)=C/c1ccc(-c2ccc(C)cc2)o1` it was 98% (inactive). Take `NCc1nc2cccnc2n1Cc1ccccc1Cl`: the survival was 81% (inactive). With `COc1ccccc1/C=C/c1nc2ccccc2n1C(C)C`, the survival was 8% (active). For `COc1ccccc1NC(=O)c1cc(=O)c2ccc(C)c(C)c2o1`, the survival is 41% (active).

As for `O=C(CSc1nc(-c2cccc(F)c2)[nH]c1-c1ccccc1)Nc1ccc2c(c1)OCCO2`, the survival was 94% (inactive). As to `CC(C)OCCCNC(=O)CN1C(=O)COc2ccc(S(=O)(=O)N3CCOCC3)cc21`, the survival was 79% (inactive).

Regarding `Fc1ccc(Nc2ncnc3c2nc2n3CCCC2)cc1`, the survival is 74% (inactive). As to `Cn1ccc2c(OCC(=O)Nc3ccc(OC(F)(F)F)cc3)cccc2c1=O`, the survival was 95% (inactive). Consider `CCc1ccc(S(=O)(=O)c2cn(C)c3cc(N4CCOCC4)c(F)cc3c2=O)cc1`, for which the survival is 90% (inactive). Take `CCC(=O)OCCCNc1nc(-c2ccc(Cl)cc2)nc2ccccc12`: the survival was -2% (active).

Consider `Cc1ccc(NC(=O)C(=O)NCC(c2ccc3c(c2)OCO3)N2CCN(C)CC2)cc1C` (configuration not stated), for which the survival is 68% (inactive). In the case of `COc1cccc(C(=O)NC2=NC(c3ccccc3F)CC(=O)N2)c1` (configuration not stated), the survival was 75% (inactive).

As for `COc1cccc(CNC(=O)CCc2nnc3n(CC(C)C)c(=O)c4ccccc4n23)c1`, the survival was 85% (inactive). As to `Cc1oc2ncn(C)c(=O)c2c1C(=O)Nc1ccc(F)cc1`, the survival was 72% (inactive).

For the compound `CCN(C(=O)CSc1nc(-c2ccccc2)no1)c1ccccc1`, the survival is 79% (inactive).

Consider `Cc1ccc(Cl)cc1N1CCN(C(=O)c2nn(C)c3c2CS(=O)(=O)c2ccccc2-3)CC1`, for which the survival is 58% (active). Take `Cc1ccc(NC(=O)Cn2nnc(-c3nc(-c4ccncc4)no3)c2N)c(C)c1`: the survival was 92% (inactive). Then `COC(=O)c1cc(NC(=O)c2sc3ncn(Cc4cccc(F)c4)c(=O)c3c2C)cc(C(=O)OC)c1`, with 92% (inactive); and `CCN(CC)c1ccc(-n2nc3cc(C)c(NC(=O)c4ccccc4C)cc3n2)c(C)c1`, with 73% (inactive); and `Cc1cccc(-n2nnc(-c3nc(-c4cccs4)no3)c2N)c1`, with 87% (inactive). As for `CCC1(CC)Cc2ccccc2-c2nc(NCCCO)[nH]c(=O)c21`, the survival was 82% (inactive). Then `Cc1c(CN2CCOCC2)c(=O)n(-c2ccccc2)n1C`, with 87% (inactive); and `CC(C)(C)C(=O)NCC(c1ccc2c(c1)OCO2)N1CCOCC1` (configuration not stated), with 0% (active); and `O=C(c1ccccc1Cl)N1CCCCC1CCN1CCCCC1` (configuration not stated), with 100% (inactive). Turning to `Cc1nn(C(=O)COc2ccccc2Br)c(C)c1Sc1ccccc1`, the survival is 54% (inactive).

Regarding `Cc1ccc(CN(C(=O)COc2ccc(Br)cc2)c2ccccn2)o1`, the survival is 62% (inactive). Then `COCCn1c(COc2ccc(Cl)cc2)nnc1SCC(=O)OC`, with 96% (inactive); and `O=C(Nc1cccc2cccnc12)c1cccc2c(Br)cccc12`, with 70% (inactive). With `CCN1CCN(C(=O)c2cnn(-c3ccc(F)cc3F)c2C2CCN(C(=O)OC(C)(C)C)CC2)CC1`, the survival is 86% (inactive).
